# Test results reported in PubChem BioAssay.
# For part of these data: Results with a measured potency or affinity are listed apart. Activity calls are given as the source filed them.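 Rule for the calls, unless noted: active = primary screen hit whose fluorescence ratio, in both repeats, exceeds the weak agonist control mean by 3 SD; inactive = the rest.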
# Assays:
# [1] = system: TRPC4 beta (transient receptor potential cation channel C4), mouse; assay: activators of mouse TRPC4 channel, confirmation, cell-based, Fluo4 calcium, HEK293 TRPC4beta/mu-opioid, duplicates, 10 µM (AID 2426;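 active = fluorescence ratio normalized to control raised more than 50% in primary screen plus both repeat runs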;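 for activation: percent rise of integrated ratio over buffer wells lacking compound which define 0%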); conditions: Fluo4 calcium fluorescence, at 10 µM; active compounds read high
# [2] = system: transient receptor potential cation channel C4 beta (TRPC4), mouse; assay: activators of mouse TRPC4 channel, confirmation, cell-based, second round, Fluo4, HEK293 TRPC4beta/mu-opioid, 1 µM (AID 2461;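 active = primary screen active and over 50% activation in each of two duplicate runs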;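 for activation: 0% = wells without test compound as baseline of integrated fluorescence ratio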); conditions: Fluo4 calcium fluorescence, at 1 µM; active compounds read high
# [3] = system: TRPC4 (transient receptor potential cation channel C4 beta), mouse; assay: positive allosteric modulators of mouse TRPC4, confirmation, cell-based, second round, Fluo-4, HEK293 TRPC4beta/mu-opioid, 1 µM (AID 2554); conditions: DAMGO EC20, Fluo-4 calcium flux, at 1 µM; active compounds read high
# [4] = system: TRPC4 beta (transient receptor potential cation channel C4), mouse; assay: positive allosteric modulators of mouse TRPC4, confirmation, cell-based, Fluo-4, HEK293 TRPC4beta/mu-opioid (AID 2555;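 active = primary screen hit whose calcium fluorescence ratio, in both repeats, exceeds the weak agonist control mean by 3 SD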); conditions: DAMGO EC20, Fluo-4 calcium flux, at 10 µM; active compounds read high
# [5] = biological target: Short transient receptor potential channel 4 (Mus musculus) (UniProt Q9QUQ5); assay: inhibitors of mouse TRPC4 channel, confirmation, cell-based, Fluo4, HEK293 TRPC4beta/mu-opioid (AID 2636;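 active = calcium signal cut by more than 3 SD below the full-agonist control yet still positive, in both repeats and the earlier primary screen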); conditions: DAMGO, Fluo4 calcium flux, at 10 µM; active compounds read high
# Chain of Short transient receptor potential channel 4 (Mus musculus) (Q9QUQ5 whole entry, looked up): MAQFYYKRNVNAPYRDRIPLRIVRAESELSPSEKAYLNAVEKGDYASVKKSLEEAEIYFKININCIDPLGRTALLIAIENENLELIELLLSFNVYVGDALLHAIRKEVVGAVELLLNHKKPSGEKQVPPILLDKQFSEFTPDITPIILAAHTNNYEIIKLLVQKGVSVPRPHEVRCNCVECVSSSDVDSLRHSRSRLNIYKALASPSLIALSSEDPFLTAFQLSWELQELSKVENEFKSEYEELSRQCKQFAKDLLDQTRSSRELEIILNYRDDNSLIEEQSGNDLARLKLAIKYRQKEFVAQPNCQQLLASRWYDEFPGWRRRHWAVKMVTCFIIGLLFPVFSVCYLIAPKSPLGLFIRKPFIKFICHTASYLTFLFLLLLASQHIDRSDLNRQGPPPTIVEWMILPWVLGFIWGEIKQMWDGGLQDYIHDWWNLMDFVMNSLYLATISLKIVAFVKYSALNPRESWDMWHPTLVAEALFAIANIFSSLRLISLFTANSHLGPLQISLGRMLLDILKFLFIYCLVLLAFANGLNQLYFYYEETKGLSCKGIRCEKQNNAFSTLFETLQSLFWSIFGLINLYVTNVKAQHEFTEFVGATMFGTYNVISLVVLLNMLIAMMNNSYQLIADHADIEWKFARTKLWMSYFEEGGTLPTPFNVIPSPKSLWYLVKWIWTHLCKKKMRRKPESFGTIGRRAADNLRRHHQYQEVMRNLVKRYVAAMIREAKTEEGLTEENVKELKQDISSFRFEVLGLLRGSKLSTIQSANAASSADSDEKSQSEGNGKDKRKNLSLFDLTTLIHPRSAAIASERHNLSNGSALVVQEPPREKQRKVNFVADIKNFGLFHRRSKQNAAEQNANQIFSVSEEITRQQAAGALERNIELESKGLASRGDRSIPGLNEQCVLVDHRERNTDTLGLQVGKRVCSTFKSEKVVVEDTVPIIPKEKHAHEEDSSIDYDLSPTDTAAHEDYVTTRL
# [6] = biological target: Short transient receptor potential channel 4 (Mus musculus) (UniProt Q9QUQ5); assay: inhibitors of mouse TRPC4 channel, confirmation, cell-based, second round, Fluo4, HEK293 TRPC4beta/mu-opioid, 1 µM (AID 2637;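 active = calcium signal ratio cut to more than 3 SD under the fully stimulated control mean yet still positive, in both repeats and the primary screen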); conditions: Fluo4 calcium flux, DAMGO, at 1 µM; active compounds read high
# [7] = biological target: Short transient receptor potential channel 4 (Mus musculus) (UniProt Q9QUQ5); assay: TRPC4 positive allosteric modulators, dose response, cell-based, HEK293 TRPC4/mu-opioid, Fluo-4 calcium, EC20 DAMGO (AID 434941;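 active = earlier screen potentiator hit that boosts the TRPC4 ion channel at some dose, with a dose response; inactive = no potentiation, no dose response, or not a prior hit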;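 note: calcium entry triggered by an EC20 dose of DAMGO at the co-expressed mu-opioid receptor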)
# [8] = biological target: Short transient receptor potential channel 4 (Mus musculus) (UniProt Q9QUQ5); assay: mouse TRPC4 channel inhibitors, dose response, cell-based, HEK293 TRPC4/mu-opioid, Fluo-4 calcium (AID 434942;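 active = primary screen inhibitor hit that blocks the TRPC4 channel at some tested dose, yielding a dose curve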)
# [9] = biological target: Short transient receptor potential channel 6 (Mus musculus) (UniProt Q61143); assay: inhibition of mouse TRPC6 channel, confirmation, selectivity assay for TRPC4 inhibitor project, cell-based, HEK293, membrane potential dye, duplicate (AID 434948;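 active = active in primary screen and both duplicates, each dropping signal beyond three positive-control SD with fluorescence still positive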); conditions: HEK293 TRPC6, membrane potential dye fluorescence, at 10 µM, stimulated with maximal-effect acetylcholine; active compounds read high
# Chain of Short transient receptor potential channel 6 (Mus musculus) (Q61143 whole entry, looked up): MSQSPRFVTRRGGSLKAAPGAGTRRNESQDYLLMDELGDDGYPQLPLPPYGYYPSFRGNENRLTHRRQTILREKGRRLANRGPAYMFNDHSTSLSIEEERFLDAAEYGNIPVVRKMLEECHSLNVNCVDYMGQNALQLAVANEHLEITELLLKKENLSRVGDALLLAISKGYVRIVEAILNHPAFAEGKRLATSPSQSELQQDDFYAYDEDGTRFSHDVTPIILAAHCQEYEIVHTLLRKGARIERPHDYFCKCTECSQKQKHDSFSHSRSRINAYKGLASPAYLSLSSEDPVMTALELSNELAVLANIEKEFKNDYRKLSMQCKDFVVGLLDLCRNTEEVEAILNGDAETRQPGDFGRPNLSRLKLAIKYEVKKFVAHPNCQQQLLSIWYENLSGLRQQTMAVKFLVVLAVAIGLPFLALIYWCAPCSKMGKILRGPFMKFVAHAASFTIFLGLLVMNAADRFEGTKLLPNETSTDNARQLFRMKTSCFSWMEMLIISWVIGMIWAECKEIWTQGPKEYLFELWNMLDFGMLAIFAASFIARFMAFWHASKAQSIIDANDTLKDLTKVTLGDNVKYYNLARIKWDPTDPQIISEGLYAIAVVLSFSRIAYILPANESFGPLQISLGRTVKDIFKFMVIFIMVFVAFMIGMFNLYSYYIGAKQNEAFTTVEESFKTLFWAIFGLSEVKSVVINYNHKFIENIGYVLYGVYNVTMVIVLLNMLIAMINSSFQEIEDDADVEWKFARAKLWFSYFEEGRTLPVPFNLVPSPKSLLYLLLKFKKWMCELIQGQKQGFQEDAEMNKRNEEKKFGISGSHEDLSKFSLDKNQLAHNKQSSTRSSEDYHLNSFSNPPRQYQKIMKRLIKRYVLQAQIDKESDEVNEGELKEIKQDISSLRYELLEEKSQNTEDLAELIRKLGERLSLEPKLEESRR
# [10] = biological target: Short transient receptor potential channel 6 (Mus musculus) (UniProt Q61143); assay: activation of mouse TRPC6 channel, confirmation, selectivity assay for TRPC4 activator project, cell-based, HEK293, membrane potential dye, duplicate (AID 434950;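 active = membrane potential signal rise above negative control mean plus 3 SD in both duplicates, also active in the earlier TRPC4 screen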;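 for activation: 0% = buffer only wells and 100% = acetylcholine maximal-effect wells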); conditions: HEK293 TRPC6, membrane potential fluorescence, at 10 µM; active compounds read high
# [11] = biological target: Short transient receptor potential channel 6 (Mus musculus) (UniProt Q61143); assay: TRPC6 potentiation by TRPC4 potentiator hits, confirmation, selectivity assay for TRPC4 potentiator project, HEK293 cells, membrane potential dye, duplicate (AID 434952;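 active = compound raising the membrane signal above positive-control mean plus 3 SD in both repeats, and a primary screen hit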); conditions: HEK293 TRPC6, membrane potential dye fluorescence, at 10 µM, maximal acetylcholine added after compound; active compounds read high
# [12] = biological target: Short transient receptor potential channel 4 (Mus musculus) (UniProt Q9QUQ5); assay: calcium flux activators in TRPC4/5HT1a cells, counter-screen for TRPC4 activator project, cell-based, second counter screen, HEK293 TRPC4/5HT1a, Fluo-4 (AID 434977;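 active = calcium signal rise above buffer-control mean plus 5 SD in both duplicates, and also a hit in the primary screen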;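 for activation: plate controls were assay buffer for no effect and maximal serotonin response for full effect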); conditions: Fluo-4 calcium flux, at 10 µM; active compounds read high
# [13] = calcium flux inhibitors in TRPC4/5HT1a cells, confirmation, counter-screen for TRPC4 inhibitor project, cell-based, second counter screen, HEK293 TRPC4/5HT1a, Fluo-4 (AID 434978;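 active = primary screen active whose calcium signal fell more than 3 SD beyond the full-serotonin control mean in both duplicate plates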;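 note: serotonin given first at submaximal then at maximal dose after compound preincubation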); conditions: Fluo-4 calcium flux, at 10 µM, serotonin added to trigger calcium flux; active compounds read high
# [14] = system: TRPC4 (mouse), co-expressed with 5HT1a in HEK293; assay: calcium flux potentiators in TRPC4/5HT1a cells, confirmation, counter-screen for TRPC4 potentiator project, cell-based, second counter screen, HEK293 TRPC4/5HT1a, Fluo-4 (AID 434979;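 active = signal rise over 3 SD above mean of control wells given weak agonist, in both repeats and first screen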); conditions: Fluo-4 calcium flux, at 10 µM, serotonin added at its EC20 dose; active compounds read high
# [15] = calcium flux activation in mu-opioid HEK293 cells, confirmation, counter-screen for TRPC4 activator project, cell-based, HEK293 mu-opioid receptor line (AID 449723;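 active = hit in primary screen, with calcium signal over 5 SD above buffer well mean in both duplicates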;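 note: counter screen cells carry the mu-opioid receptor alone and lack TRPC4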); conditions: Fluo-4 calcium fluorescence, at 10 µM; active compounds read high
# [16] = calcium flux enhancement in mu-opioid HEK293 cells, confirmation, counter-screen for TRPC4 allosteric potentiator project, cell-based, HEK293 mu-opioid receptor line (AID 449724;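 active = calcium signal rise more than 3 SD above the low-dose agonist control mean, in both duplicate plates and the primary screen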); conditions: Fluo-4 calcium flux, at 10 µM, compound added before EC20 DAMGO stimulus; active compounds read high
compound,measurement,setting,value
COc1ccccc1C(=O)NNC(=S)NC(=O)c1cccs1,activation,[1],74% (active)
same,outcome,[2],inactive
same,outcome,[3],inactive
same,outcome,[4],inactive
same,outcome,[5],inactive
same,outcome,[6],inactive
same,outcome,[7],inactive
same,outcome,[8],inactive
same,outcome,[9],inactive
same,outcome,[10],inactive
same,outcome,[11],inactive
same,activation,[12],59.6% (active)
same,outcome,[13],inactive
same,outcome,[14],inactive
same,activation,[15],13.9% (active)
same,outcome,[16],inactive
CC1CCCN(CCCNC(=O)c2ccc3c(c2)N(Cc2ccccc2F)C(=O)c2ccccc2S3(=O)=O)C1 (stereo not given),activation,[1],125% (active)
same,activation,[2],68% (active)
same,outcome,[3],inactive
same,outcome,[4],inactive
same,outcome,[5],inactive
same,outcome,[6],inactive
same,outcome,[7],inactive
same,outcome,[8],inactive
same,outcome,[9],inactive
same,outcome,[10],inactive
same,outcome,[11],inactive
same,activation,[12],24.4% (active)
same,outcome,[13],inactive
same,outcome,[14],inactive
same,outcome,[15],inactive
same,outcome,[16],inactive
CCN(c1ccccc1)S(=O)(=O)c1ccc(C(=O)N(CCCN(C)C)c2nc3cc4c(cc3s2)OCO4)cc1,activation,[1],99% (active)
same,outcome,[2],inactive
same,outcome,[3],inactive
same,outcome,[4],inactive
same,outcome,[5],inactive
same,outcome,[6],inactive
same,outcome,[7],inactive
same,outcome,[8],inactive
same,outcome,[9],inactive
same,outcome,[10],inactive
same,outcome,[11],inactive
same,outcome,[12],inactive
same,outcome,[13],inactive
same,outcome,[14],inactive
same,outcome,[15],inactive
same,outcome,[16],inactive
Cc1ccc(C)c(CN2CCC(CNC(=O)CCc3nnc4ccc(N5CCCCC5)nn34)CC2)c1,activation,[1],157% (active)
same,activation,[2],92% (active)
same,outcome,[3],inactive
same,outcome,[4],inactive
same,outcome,[5],inactive
same,outcome,[6],inactive
same,outcome,[7],inactive
same,outcome,[8],inactive
same,outcome,[9],inactive
same,outcome,[10],inactive
same,outcome,[11],inactive
same,outcome,[12],inactive
same,outcome,[13],inactive
same,outcome,[14],inactive
same,outcome,[15],inactive
same,outcome,[16],inactive
OCCNCCSc1ccc(Cl)cc1,activation,[1],82% (active)
same,outcome,[2],inactive
same,outcome,[3],inactive
same,outcome,[4],inactive
same,outcome,[5],inactive
same,outcome,[6],inactive
same,outcome,[7],inactive
same,outcome,[8],inactive
same,outcome,[9],inactive
same,activation,[10],39.5% (active)
same,outcome,[11],inactive
same,activation,[12],22.3% (active)
same,outcome,[13],inactive
same,outcome,[14],inactive
same,outcome,[15],inactive
same,outcome,[16],inactive
Cc1ccc(C)c(S(=O)(=O)N2CCN(C(=O)CCc3nc4ccccc4c(=O)[nH]3)CC2)c1,activation,[1],153% (active)
same,outcome,[2],inactive
same,outcome,[3],inactive
same,outcome,[4],inactive
same,outcome,[5],inactive
same,outcome,[6],inactive
same,outcome,[7],inactive
same,outcome,[8],inactive
same,outcome,[9],inactive
same,activation,[10],39% (active)
same,outcome,[11],inactive
same,activation,[12],25.2% (active)
same,outcome,[13],inactive
same,outcome,[14],inactive
same,outcome,[15],inactive
same,outcome,[16],inactive
CN(C)c1ccc(NC(=S)N2CCN(c3ncc(C(F)(F)F)cc3Cl)CC2)cc1,activation,[1],112% (active)
same,outcome,[2],inactive
same,outcome,[3],inactive
same,outcome,[4],inactive
same,outcome,[5],inactive
same,outcome,[6],inactive
same,outcome,[7],inactive
same,outcome,[8],inactive
same,outcome,[9],inactive
same,activation,[10],27.5% (active)
same,outcome,[11],inactive
same,activation,[12],54.3% (active)
same,outcome,[13],inactive
same,outcome,[14],inactive
same,outcome,[15],inactive
same,outcome,[16],inactive
Cc1onc(-c2c(F)cccc2Cl)c1C(=O)N1CCN(c2ncc(Br)cn2)CC1,activation,[1],109% (active)
same,outcome,[2],inactive
same,outcome,[3],inactive
same,outcome,[4],inactive
same,outcome,[5],inactive
same,outcome,[6],inactive
same,outcome,[7],inactive
same,outcome,[8],inactive
same,outcome,[9],inactive
same,activation,[10],42.5% (active)
same,outcome,[11],inactive
same,activation,[12],37.9% (active)
same,outcome,[13],inactive
same,outcome,[14],inactive
same,outcome,[15],inactive
same,outcome,[16],inactive
CNCCCOc1ccc2c(c1)CCC2,activation,[1],75% (active)
same,outcome,[2],inactive
same,potentiation,[3],24% (active)
same,potentiation,[4],29% (active)
same,outcome,[5],inactive
same,outcome,[6],inactive
same,outcome,[7],inactive
same,outcome,[8],inactive
same,outcome,[9],inactive
same,activation,[10],57% (active)
same,outcome,[11],inactive
same,activation,[12],16.2% (active)
same,outcome,[13],inactive
same,outcome,[14],inactive
same,outcome,[15],inactive
same,outcome,[16],inactive
CC1(C)CC(=O)c2cc(C(=O)NCc3ccco3)c(=O)n(-c3ccc(Cl)cc3)c2C1,outcome,[1],inactive
same,outcome,[2],inactive
same,outcome,[3],inactive
same,outcome,[4],inactive
same,outcome,[5],inactive
same,outcome,[6],inactive
same,outcome,[7],inactive
same,outcome,[8],inactive
same,outcome,[9],inactive
same,activation,[10],66.5% (active)
same,outcome,[11],inactive
same,outcome,[12],inactive
same,outcome,[13],inactive
same,outcome,[14],inactive
same,outcome,[15],inactive
same,outcome,[16],inactive
O=C(NCCc1ccccn1)C(F)(F)C(F)(F)C(F)(F)C(F)(F)C(F)(F)C(F)F,activation,[1],178% (active)
same,outcome,[2],inactive
same,outcome,[3],inactive
same,outcome,[4],inactive
same,outcome,[5],inactive
same,outcome,[6],inactive
same,outcome,[7],inactive
same,outcome,[8],inactive
same,outcome,[9],inactive
same,outcome,[10],inactive
same,outcome,[11],inactive
same,activation,[12],46% (active)
same,outcome,[13],inactive
same,outcome,[14],inactive
same,outcome,[15],inactive
same,outcome,[16],inactive
COc1ccc(-c2nc(CN3CCC(C(=O)NC4CCCC4)CC3)c(C)o2)cc1OC,activation,[1],152% (active)
same,activation,[2],70% (active)
same,outcome,[3],inactive
same,outcome,[4],inactive
same,outcome,[5],inactive
same,outcome,[6],inactive
same,outcome,[7],inactive
same,outcome,[8],inactive
same,outcome,[9],inactive
same,activation,[10],57% (active)
same,outcome,[11],inactive
same,outcome,[12],inactive
same,outcome,[13],inactive
same,outcome,[14],inactive
same,outcome,[15],inactive
same,outcome,[16],inactive
CC1CC(C)CN(CCCNC(=O)c2nn(C)c3c2CS(=O)(=O)c2ccccc2-3)C1 (stereo not given),activation,[1],112% (active)
same,activation,[2],72% (active)
same,outcome,[3],inactive
same,outcome,[4],inactive
same,outcome,[5],inactive
same,outcome,[6],inactive
same,outcome,[7],inactive
same,outcome,[8],inactive
same,outcome,[9],inactive
same,activation,[10],40.5% (active)
same,outcome,[11],inactive
same,activation,[12],43.2% (active)
same,outcome,[13],inactive
same,outcome,[14],inactive
same,outcome,[15],inactive
same,outcome,[16],inactive
CN(C)C(CNC(=O)CCc1c[nH]c2ccccc12)c1ccccc1 (stereo not given),activation,[1],89% (active)
same,activation,[2],83% (active)
same,outcome,[3],inactive
same,outcome,[4],inactive
same,outcome,[5],inactive
same,outcome,[6],inactive
same,outcome,[7],inactive
same,outcome,[8],inactive
same,outcome,[9],inactive
same,activation,[10],26% (active)
same,outcome,[11],inactive
same,outcome,[12],inactive
same,outcome,[13],inactive
same,outcome,[14],inactive
same,outcome,[15],inactive
same,outcome,[16],inactive
CCCN(CCC)CCCNc1ccc2nnc(-c3ccc(F)cc3)n2n1,activation,[1],92% (active)
same,outcome,[2],inactive
same,outcome,[3],inactive
same,outcome,[4],inactive
same,outcome,[5],inactive
same,outcome,[6],inactive
same,outcome,[7],inactive
same,outcome,[8],inactive
same,outcome,[9],inactive
same,outcome,[10],inactive
same,outcome,[11],inactive
same,activation,[12],41.2% (active)
same,outcome,[13],inactive
same,outcome,[14],inactive
same,outcome,[15],inactive
same,outcome,[16],inactive
